# In paper PMC4336329 (PLoS ONE, 2015):
# The whole screen tested about 310,000 compounds, of which about 14,000 (4.5%) showed an effect of 50% or more. The effect is printed as a negative number. Only a selection was taken, and strong results are over-represented in it overall.
# Target: human ether-à-go-go-related gene (hERG) potassium channel (human, UniProt Q12809)
# Test: primary screen, population patch clamp on CHO cells stably expressing hERG; higher = less effect of the substance
# 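Note: peak tail current of the secondary pulse compared with the same well before compound.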
# human ether-à-go-go-related gene (hERG) potassium channel, sequence (Q12809 whole entry, looked up): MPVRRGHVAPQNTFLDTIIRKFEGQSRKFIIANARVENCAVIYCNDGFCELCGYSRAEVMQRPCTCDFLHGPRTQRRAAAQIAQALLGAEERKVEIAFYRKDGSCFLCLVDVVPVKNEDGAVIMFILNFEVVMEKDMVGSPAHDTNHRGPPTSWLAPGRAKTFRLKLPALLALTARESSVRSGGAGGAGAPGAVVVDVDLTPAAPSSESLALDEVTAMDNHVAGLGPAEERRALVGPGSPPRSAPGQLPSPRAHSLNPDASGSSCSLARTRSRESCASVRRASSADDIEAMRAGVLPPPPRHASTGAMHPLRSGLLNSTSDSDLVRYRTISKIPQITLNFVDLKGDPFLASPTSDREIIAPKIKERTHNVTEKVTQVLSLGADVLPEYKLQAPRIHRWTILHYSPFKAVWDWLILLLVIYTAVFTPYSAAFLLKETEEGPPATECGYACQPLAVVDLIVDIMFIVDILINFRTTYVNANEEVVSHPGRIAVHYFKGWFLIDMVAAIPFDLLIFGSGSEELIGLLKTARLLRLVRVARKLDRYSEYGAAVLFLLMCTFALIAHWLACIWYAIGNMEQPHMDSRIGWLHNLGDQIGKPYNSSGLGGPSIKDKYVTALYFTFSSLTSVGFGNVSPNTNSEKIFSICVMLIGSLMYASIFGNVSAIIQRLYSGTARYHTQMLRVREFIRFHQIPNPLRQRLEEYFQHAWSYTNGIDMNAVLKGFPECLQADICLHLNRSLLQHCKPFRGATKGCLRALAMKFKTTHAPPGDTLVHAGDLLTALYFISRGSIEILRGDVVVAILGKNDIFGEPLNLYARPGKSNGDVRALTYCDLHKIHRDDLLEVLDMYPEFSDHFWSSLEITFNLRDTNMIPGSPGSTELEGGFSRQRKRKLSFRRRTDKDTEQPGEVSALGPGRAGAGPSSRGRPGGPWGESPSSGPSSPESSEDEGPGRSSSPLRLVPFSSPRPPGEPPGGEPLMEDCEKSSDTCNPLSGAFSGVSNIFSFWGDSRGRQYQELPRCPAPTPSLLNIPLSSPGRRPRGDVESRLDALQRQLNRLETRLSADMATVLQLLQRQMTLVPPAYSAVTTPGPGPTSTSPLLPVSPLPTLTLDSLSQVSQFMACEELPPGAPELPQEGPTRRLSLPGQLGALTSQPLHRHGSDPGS
row,SMILES,"hERG current change (%, negative = inhibition) at 10uM"
1,C[C@H](NS(=O)(=O)c1ccc2c(c1)OCCCO2)C(=O)N1CCN(c2ccc(F)cc2)CC1,-34.8%
2,OCCc1ccc(-c2ccc(Cl)cc2)o1,7.65%
3,Fc1ccc(CSc2nnc(CN3CCOCC3)n2-c2ccccc2)c(Cl)c1,-24%
4,CC(C)CNC(=S)N1CCC(Cc2ccccc2)CC1,-40.1%
5,Cn1c(SCC(=O)NC2CC2)nnc1-c1ccco1,9.16%
6,Nc1c(C(=O)NCCN2CCOCC2)c2nc3ccccc3nc2n1Cc1ccccc1,1.38%
7,CN1CCN(c2ccc(S(=O)(=O)N3CCOCC3)cc2NC(=O)COc2ccc(F)cc2Cl)CC1,-61.5%
8,O=C(/C=C/c1ccc2ccccc2n1)N1CCN(c2ccccc2)CC1,-52.1%
9,Cc1ccc2c(CC(=O)NC3CCS(=O)(=O)C3)coc2c1C (stereo not shown),1.78%
10,C/C(=N/NC(=O)c1cccs1)c1c(C)[nH]n(-c2nc3ccccc3s2)c1=O,7.38%
11,CCCCCCCCOc1ccc(C(=O)O)cc1,13.3%
12,COC(=O)c1ccccc1S(=O)(=O)N1CCC(C(=O)N2CCC2)CC1,3.96%
13,COc1cccc(NC(=O)CN(c2ccc3c(c2)OCO3)S(C)(=O)=O)c1,3.07%
14,CN(CC(=O)NCc1ccccc1)Cc1ccc(Cl)cc1,-22.9%
15,CCC(C(=O)Nc1ccc(C(C)C)cc1)c1ccccc1 (stereo not shown),11.8%
16,Cc1ccc(S(=O)(=O)Nc2ccc3[nH]ccc3c2)cc1,-9.71%
17,O=C(c1ccc(-n2cnnn2)cc1)N1CCN(C(c2ccccc2)c2ccccc2)CC1,-64.7%
18,CN1CCN(c2nc3ccccn3c(=O)c2/C=C(\C#N)S(=O)(=O)c2ccccc2)CC1,-24.9%
19,O=C1C2CCCCC2C(=O)N1c1ccc(NC2CCN(Cc3ccccc3)CC2)c([N+](=O)[O-])c1 (stereo not shown),-42.1%
20,Cc1nnc2c(NC(C)C)nc3ccccc3n12,-26.8%
21,CCn1c(SCC(=O)N/N=C/C=C/c2ccccc2[N+](=O)[O-])nnc1-c1ccc(Cl)cc1,-15.6%
22,O=C1N=C(c2ccccc2)S/C1=C\c1cccs1,5.19%
23,CC(C)Cn1nc(C(=O)Nc2cccc(C(=O)NC3CC3)c2)c2ccccc2c1=O,-71.6%
24,CCn1ccnc1CN1CCCC(C(=O)c2cc(F)ccc2OC)C1 (stereo not shown),-33%
25,O=C(NCC(=O)N(Cc1ccccc1)C(C(=O)NC1CCCC1)c1ccncc1)c1ccco1 (stereo not shown),5.71%
